# An excerpt weighted towards active compounds, which were near 2.8% of everything screened.
# D3 ag = qHTS of D3 Dopamine Receptor Agonist: qHTS; D(3) dopamine receptor (Homo sapiens), P35462; D3R DiscoveRx beta-arrestin cells, luminescence, 90 min; max activation, %; 0.58% of 410,000 active; AID 652048, 2013; in the data active = max activation above about 30%
#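 Cells at 1500/well, incubated overnight, then treated with pinned compounds (dopamine as control) for 90 min at 37 degrees C. DiscoveRx reagent added for 30 - 60 minutes at room temperature; luminescence read.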
# PI4K2A inh = qHTS for small molecular inhibitors of PI4K2A; activity change, negative = inhibition, % at 76.9 µM; 0.13% of 420,000 active; Phosphatidylinositol 4-kinase type 2-alpha (Homo sapiens), Q9BTU6; AID 1346378, 2018; purified PI4K2A, ADP-Glo luminescence, 1 h; hits give low values; in the data active = activity change below about -50%; inconclusive = mostly about -30% to -49%
# Target sequence (Q9BTU6 whole entry, looked up): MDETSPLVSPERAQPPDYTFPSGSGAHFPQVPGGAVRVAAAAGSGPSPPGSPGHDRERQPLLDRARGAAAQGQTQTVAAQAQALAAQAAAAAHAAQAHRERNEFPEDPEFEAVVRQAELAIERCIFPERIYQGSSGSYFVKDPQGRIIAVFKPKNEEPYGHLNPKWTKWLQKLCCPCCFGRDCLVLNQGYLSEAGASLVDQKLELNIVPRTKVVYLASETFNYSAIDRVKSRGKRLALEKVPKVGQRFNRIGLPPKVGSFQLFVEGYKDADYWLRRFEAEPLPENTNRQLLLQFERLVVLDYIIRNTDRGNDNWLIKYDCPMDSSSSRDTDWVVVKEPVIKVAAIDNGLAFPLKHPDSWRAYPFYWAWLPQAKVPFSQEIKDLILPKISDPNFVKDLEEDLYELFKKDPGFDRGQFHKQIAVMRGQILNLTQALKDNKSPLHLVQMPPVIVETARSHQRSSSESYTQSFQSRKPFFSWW
#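 In this quantitative HTS, ADP production by PI4K2A was quantified luminescently after 1 h at ambient temperature; 100 microM adenosine served as plate-quality control.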
# D3 antag = qHTS of D3 Dopamine Receptor Antagonist: qHTS; max response, negative = inhibition, %; D(3) dopamine receptor (Homo sapiens), P35462; D3R cells, DiscoveRx beta-arrestin luminescence, antagonist mode; hits give low values; AID 652054, 2013; 2.5% of 360,000 active; in the data active = max response below about -50%; inconclusive = no clear call, values can overlap the other calls
#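 Cells expressing the human receptor were seeded at 1500 cells/well, incubated overnight at 37 degrees C in 5% CO2, then exposed to library compounds with dopamine controls for 90 minutes at 37 degrees C before luminescent detection.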
# Akt phos inh = HTS Assay for Inhibitors of Akt Phophorylation: Primary Screen; Neuro2A IGF-stimulated pAkt S473 HTRF, 20 min; hits give low values; activity change, % for hits at 50 µM; 0.32% of 360,000 active; in the data active = activity change below about -80%; inconclusive = mostly about -51% to -80%
#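 Single-point screen (50 µM final compound) in Neuro2A cells stimulated 20 min with 6 nM IGF at 37 deg C. After lysis, Ser473-phosphorylated Akt read by HTRF (ex 330 nm, em 615/665 nm) as the 665/615 ratio.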
# LDHA inh = qHTS assay for inhibitors of human lactate dehydrogenase. purified LDHA, NADH/diaphorase-resazurin fluorescence; hits give low values. activity change, % (values are at about 110 or 230 µM). 0.15% of 480,000 active; in the data active = activity change below about -30%; inconclusive = mostly about -25% to -30%
#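 Human LDH5 at 2 nM final in Tris HCl pH 7.4 with 0.06 mM NADH and 0.2 mM pyruvate, reacted 5 minutes at room temperature. Remaining NADH coupled via diaphorase/resazurin; resorufin fluorescence read at 0 and 20 minutes, normalized to enzyme-free and DMSO wells.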
# RGS4 inhibitor = Inhibitors of Regulator of G Protein Signaling (RGS) 4: qHTS. Regulator of G-protein signaling 4 (Homo sapiens), P49798. Potency, µM (doses to about 114 µM), hits mostly inhibitors. Transcreener GDP fluorescence polarization, RGS4-accelerated GTP hydrolysis. 0.039% of 390,000 active; active = well fitted inhibition curve with a large enough effect; inconclusive = small, poorly fitted or top-dose-only effect; inactive = no such curve, though single readings can be large or run the other way; note: nearly all actives have a fitted effect of over 75% in size
# Target sequence (P49798 whole entry, looked up): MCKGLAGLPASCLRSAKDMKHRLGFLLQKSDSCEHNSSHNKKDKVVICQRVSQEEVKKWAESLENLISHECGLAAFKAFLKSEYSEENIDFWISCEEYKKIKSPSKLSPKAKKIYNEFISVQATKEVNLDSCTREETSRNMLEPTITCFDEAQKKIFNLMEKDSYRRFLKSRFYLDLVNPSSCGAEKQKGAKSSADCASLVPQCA
#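 MLSMR compounds (23 nl, pin-transferred) preincubated 10 min at room temperature with a 500nM (2x) first reagent, then RGS4 at 900nM (2x) plus Transcreener GDP mix added; fluorescence polarization (620/688 nm) read before and after 90 min at 30 °C.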
# A number is an active result; – = inactive; ? = inconclusive; · = no result shown; ! = not active in a repeat; [ ] = remark or other dose.
SMILES,D3 ag,PI4K2A inh,D3 antag,Akt phos inh,LDHA inh,RGS4 inhibitor
Fc1ccc(-c2cc3nc4c(c(N5CCOCC5)n3n2)CCCC4)cc1,47,–,–,–,–,–
COC(=O)CC1c2cc(OC)c(OC)cc2CCN1Cc1noc(C(C)(C)C)n1 (stereo not drawn),·,·,·,·,–,·
CS(=O)(=O)c1ccc2nc(NC(=O)c3ccccc3Br)sc2c1,–,–,-56,–,–,–
COc1ccc(-c2noc(Cn3c(=O)c4ccccc4n(CC(=O)NCc4ccccc4)c3=O)n2)cc1,·,·,·,·,–,·
O=C(CCCc1ccccc1)N1CCN(C2CCCCC2)CC1,–,–,-84.5,–,–,–
COc1c(Br)cc(Br)cc1/C=N/NC(=O)c1ccncc1,–,–,-80,–,–,–
CCCCNC(=O)NC(C(=O)OC)C12CC3CC(CC(C3)C1)C2 (stereo not drawn),–,–,-57,–,–,–
O=C(CCCN1C(=O)/C(=C\c2cccs2)SC1=S)Nc1cc([N+](=O)[O-])ccc1O,–,–,-90.3,–,–,–
Oc1c(Cl)cc(Cl)cc1/C=C/c1ccc2cccc(O)c2n1,32,–,–,–,–,–
C[C@H](CO)N1C[C@H](C)[C@@H](CN(C)C(=O)Nc2ccc(C(F)(F)F)cc2)Oc2c(cccc2N(C)C)C1=O,–,–,-130,–,–,–
CCOc1cc(CN2CCSCC2)ccc1O,–,–,?,–,–,–
COc1cccc(C(NC(C)=O)c2nc(-c3ccncc3)cs2)c1 (stereo not drawn),–,–,–,–,–,·
Cc1ccccc1-c1nc(CN2CCC(C(=O)NCC3CCCO3)CC2)c(C)o1 (stereo not drawn),–,–,–,-119%,–,–
O=C(CSc1nc(NC2CC2)c2ccccc2n1)NC1CC1,·,·,·,·,–,·
CCc1ccc(S(=O)(=O)Nc2ccc(N3CCN(C)CC3)cc2)cc1,–,–,-82,–,–,–
CC(=O)N/N=C/c1cc(Cl)ccc1OCCOCCOc1ccc(C)cc1,·,·,·,·,–,·
CCOC(=O)c1c(C)sc2c1N(C(=O)CCl)c1cc(Cl)ccc1S2,–,–,-59.9,–,–,–
CC(CC(=O)Nc1ccc2c(c1)c(=O)n(C)n2-c1cccs1)c1ccccc1 (stereo not drawn),–,–,-53,–,–,·
CCC(=O)c1c(O)cc(O)cc1O,–,–,·,·,·,·
CCN(C#N)c1nc(NC(C)C)nc(NC(C)C)n1,32,–,–,–,–,–
ClC(CCN1CCN(Cc2ccccc2)CC1)c1ccccc1 (stereo not drawn),–,–,-64.0,–,–,–
O=c1nc2ccccc2c2n1CC(CN1CCN(c3ccc(F)cc3)CC1)N2 (stereo not drawn),–,–,–,·,–,–
O=c1oc2ccccc2nc1/C=C(O)/C=C/c1ccc(F)cc1,–,–,–,–,–,–
CC(C)CCNC(=O)C(=O)N1CCN(C(=O)c2cc3ccccc3[nH]2)CC1,·,·,·,·,–,·
O=C(Oc1ccccc1)c1cc(O)c(O)c(O)c1,–,–,–,–,-35,·
SMILES,D3 ag,PI4K2A inh,D3 antag,Akt phos inh,LDHA inh,RGS4 inhibitor
CC(Cc1cccs1)NC(=O)Nc1ccc(Cl)c(Cl)c1 (stereo not drawn),–,–,?,-103.0%,–,–
CCOc1ccc2c(c1)c(C(C)=O)c(C)n2-c1cccc(Cl)c1,·,·,·,·,–,·
CN1C(=O)/C(=C2/C=Cc3ccccc3N2CCCS(=O)(=O)O)SC1=S,–,–,-124.6,–,–,–
COc1cc(C=Nc2cccc(C)c2)c(O)c([N+](=O)[O-])c1,–,–,-92,–,–,–
Cc1ccc(S(=O)(=O)/C=C\C#N)cc1,·,·,·,·,·,–
Oc1cccc2ccc(/C=C/c3cccs3)nc12,–,–,-57,–,–,–
O=C(NCCc1ccccc1)c1[nH]c(C(F)(F)F)nc1-c1ccccc1,–,–,–,–,–,·
CC1(C)CC(=O)C(N=Nc2ccc(Br)cc2)=C(O)C1,–,–,–,–,–,–
Cc1ccc(N2C(=O)N3[C@H](c4cccc(C)c4)[C@@H]4C(=O)N(Cc5ccccc5)C(=O)[C@@H]4[C@]3(C)C2=O)cc1,–,–,?,–,–,–
N#Cc1nc(-c2ccccc2)oc1NCCN1CCCCC1,–,–,-72.3,–,–,–
N#Cc1ccc(NC(=O)COC(=O)c2nc(-c3ccccc3)n(-c3ccccc3)n2)cc1,·,·,·,·,–,·
CCc1cc2c(=O)c(-c3cnn(-c4ccccc4)c3)coc2c(CN2CCOCC2)c1O,–,–,–,–,–,–[11.4 µM]
Fc1ccccc1COc1ccc(/C=N/n2cnnc2)cc1,–,–,–,–,–,–
CC1CN(C(=O)CCN2C(=O)c3ccccc3C2=O)CC(C)O1 (stereo not drawn),–,–,–,-117%,–,–
O=C(NN=C1CCCC1)c1ccc(CSc2cccc3cccnc23)cc1,·,·,·,·,–,·
Cc1nnc2ccc(SCC(=O)Nc3ccc(Cl)cc3)nn12,·,·,·,·,–,·
Cc1ccc(-c2cnc(CCC(=O)Nc3ccc(F)c(F)c3)o2)cc1C,·,·,·,·,–,·
CCCCNC(=O)O[C@@H]1C[C@H]2CCCC(=O)N3CC[C@@H](C1)[C@@H]23,33,–,–,–,–,–
CCOc1cc(C(=S)N2CCCC2)ccc1OCC(=O)Nc1c(C)cc(C)cc1C,–,–,-54.7,–,–,?
O=C(Nc1ccccc1)Nc1c(N2CCCC2)c2ccccc2oc1=O,·,·,·,·,–,·
COc1cc(CN2CCC(C(=O)N3CCN(c4ccccc4F)CC3)CC2)cc(OC)c1OC,–,–,-52.9,–,–,–
CCOc1cc(C(=O)OCc2ccc(OC)cc2)ccc1OCC(=O)N1CCOCC1,–,–,–,–,–,–
O=C(CSc1nc2cc(Cl)ccc2s1)NC1CCCc2ccccc21 (stereo not drawn),33,–,–,–,–,–
N#Cc1nc(-c2ccccc2)oc1NCCCN1CCOCC1,·,·,·,·,–,·
O=C(Cc1ccc(-c2ccccc2)cc1)N1CCN(S(=O)(=O)c2ccc3ccccc3c2)CC1,·,·,·,·,–,·
CCN1CCN(c2ncnc3scc(-c4ccc(OC)cc4)c23)CC1,–,–,-61,–,–,–
CN(CCOCCOc1ccc(Cl)cc1Br)Cc1ccccc1,–,–,-64,–,–,–
COc1ccc(C(=O)Nc2nc3c(s2)CCc2cc(OC)ccc2-3)cc1,–,–,·,·,–,?
O=c1oc2ccc3ccccc3c2cc1-c1csc(Nc2ccccc2F)n1,·,·,·,·,–,·
CC(C)NCCCOc1ccc(Cl)cc1Br,–,–,-73.0,–,–,–
